TTR transcr act: TTR transcription activators in neuroblastoma reporter cells, primary screen, cell-based, luminescence, SH-SY5Y, TTR promoter Gaussia luciferase | 100% = recombinant luciferase protein wells | hit rate 1.3% among 92,000 | activation, % at 16.7 µM;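 active = activation above the mean of all tested compounds plus 3 SD, cut at about 9.5% in these data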;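 note: cells exposed to compounds for one day before reading; 0% = median of all test compound wells on the plate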
HuH7 TTR inh: TTR promoter reporter inhibitors in hepatoma cells, counter-screen for TTR transcription activator project, cell-based, luminescence, HuH7 hepatoma | shares compounds with TTR transcr act | HuH7 TTR promoter-Gaussia luciferase reporter | inhibition, % at 16.7 µM | hit rate 4% among 1,100;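 active = average inhibition above the solvent-only control wells' mean plus 3 SD, cut at about 15% in these data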;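 note: 0% = cells with DMSO only and 100% = cells with inhibitor control FD; inhibitors lower well luminescence so higher value means more inhibition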
TTR act confirm: TTR transcription activators, retest, confirmation, cell-based, luminescence, SH-SY5Y, triplicate | shares compounds with TTR transcr act | SHSY5Y TTR promoter Gaussia luciferase; 100% = purified Lucia enzyme wells, no cells | activation, % at 16.7 µM | 1,100 tested, under 10 active;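 active = mean activation above a set limit taken from the earlier primary screen, cut at about 11% in these data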;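 note: 0% = DMSO-treated cells and 100% = recombinant Lucia luciferase without cells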
Active calls of the source: *. Many of the other results were omitted from the sample, so hits are more common in it than they were.

SMILES	TTR transcr act	others
COc1ccc(NC(=O)/C=C/C(=O)O)c(OC)c1	2
Clc1ccc(CNc2ccc3nnc(-c4ccccc4)n3n2)cc1	4
COc1ccc(S(=O)(=O)N2CCCOC2CNC(=O)C(=O)NCc2ccco2)cc1 (stereo unspecified)	0
CCN1C(=O)c2cccc3c(NC(=O)c4ccc(S(=O)(=O)N(C)C)cc4)ccc1c23	9.9*	HuH7 TTR inh=-12;TTR act confirm=2
NC(=O)C1CCN(c2nnnn2-c2ccccc2)CC1	10*	HuH7 TTR inh=-13;TTR act confirm=-1
Cc1ccc(Cc2c(-c3ccccc3)nc3ccc(Br)cn23)cc1	1
C=Cn1cc(CNC[C@H]2O[C@@H](n3cc(C)c(=O)[nH]c3=O)C[C@@H]2O)c(C)n1	11*	HuH7 TTR inh=-13;TTR act confirm=0
CC(C)=CCN1CCN(Cc2ccc3nsnc3c2)CC1CCO (stereo unspecified)	1
CC1=N/C(=C\c2ccc([N+](=O)[O-])cc2)C(=O)N1c1ccc(C)c(Cl)c1	0
O=C(Nc1ccccc1Oc1ccccc1)NC1CCCCN(Cc2ccc(Cl)cc2)C1=O (stereo unspecified)	2
COc1ccc(OCC(=O)Nc2ccc(N3CCCCC3)cc2)cc1	1
Nn1cc(-c2ccccc2)nc1SCC(=O)Nc1ccc2c(c1)OCO2	14*	HuH7 TTR inh=-22;TTR act confirm=1
O=C(O)c1ccccc1Nc1ccc([N+](=O)[O-])cc1C(=O)O	1
COC(=O)c1cc(COC(=O)c2nc3nc(C)cc(C)n3n2)oc1C	10*	HuH7 TTR inh=-11;TTR act confirm=-1
Cc1cc(C)cc(OCC(=O)O/N=C(\N)c2ccccn2)c1	1
O=C(OCc1cn(Cc2ccc(F)cc2)nn1)N1CCOCC1	0
CCOC(=O)c1c(-c2ccccc2)oc2ccc(O)c(CN3CCOCC3)c12	-4
COC(=O)c1ccc(Cn2ccc3ccc(-c4ccc5ccn(Cc6ccc(C(=O)OC)cc6)c5c4)cc32)cc1	1
CC(C)CNC(=O)OCc1cn(Cc2cccc(C(F)(F)F)c2)nn1	1
Brc1cccc(-c2nc3ccc(Br)cn3c2Cc2ccccc2)c1	22*	HuH7 TTR inh=-2;TTR act confirm=-1
c1ccc(CNc2nc3ccccc3[nH]2)cc1	9.9*	HuH7 TTR inh=-4;TTR act confirm=1
Cc1cccc(Cn2cc(COC(=O)NCCc3c[nH]c4ccccc34)nn2)c1	1
O=C(Nc1cccc(F)c1)OCCN1CCCC12CCC(c1ccccc1)CC2 (stereo unspecified)	1
CCCC[C@@H]1C(=O)N2N=Cc3cc4ccccc4cc3[C@H]2N2N=Cc3cc4ccccc4cc3[C@@H]12	-5
Cc1nc2sc(C(c3cccc(F)c3)N3CCCCC3)c(O)n2n1 (stereo unspecified)	10*	HuH7 TTR inh=-3;TTR act confirm=0
SMILES	TTR transcr act	others
CCOC(=O)c1cc2cc(F)ccc2nc1C	23*	HuH7 TTR inh=-4;TTR act confirm=-1
Cc1ccccc1CN1CCCCC(NC(=O)C(C)(C)C)C1=O (stereo unspecified)	2
COc1ccc(-c2cc3c(c4c2ccn4C)C2CCC3C2)cc1 (stereo unspecified)	-1
CC(=O)Nc1ccc2nc(CN3CCN(CC=C(C)C)C(CCO)C3)ccc2c1 (stereo unspecified)	67*	HuH7 TTR inh=-6;TTR act confirm=1
O=C(OCc1cn(Cc2cccc(Cl)c2)nn1)N1CCCC1	1
Cc1ccc2c(Cl)cc(Cl)c(OCC(=O)NC(=O)NCc3ccco3)c2n1	-2
c1nc(NC[C@@H]2CCCO2)c2cc(-c3ccc4c(c3)OCO4)ccc2n1	0
CCC(=O)Nc1cccc(-c2csc(-c3ccccc3)n2)c1	-1
Cc1cc(N=O)no1	-1
NC(=O)C12NC(Cc3ccccc31)c1ccccc12 (stereo unspecified)	0
CCCCN(C)C(=O)c1c[nH]c2ccc(S(=O)(=O)N3CCOCC3)cc2c1=O	11*	HuH7 TTR inh=-7;TTR act confirm=1
c1ccc(CCc2nc3ccccc3[nH]2)cc1	1
COc1cccc(NC(=O)NC2CCCCN(Cc3ccc(C)cc3)C2=O)c1 (stereo unspecified)	-2
CCCc1nc2cc(C)c(Br)c(C)n2c1CC1CCCCC1	-2
NC(=O)C1CCN(c2nc(-c3ccc(OCc4ccccc4)cc3)cs2)CC1	-2
O=C(NCCCN1CCOCC1)c1ccc(NS(=O)(=O)c2cccc([N+](=O)[O-])c2)cc1	0
COC(=O)c1ccc(Cn2ccc3ccc(-c4ccc5ccn(C(=O)c6cccc(OC)c6)c5c4)cc32)cc1	2
Fc1ccc(Cn2ccc3ccc(-c4ccc5ccn(Cc6ccc(F)cc6F)c5c4)cc32)c(F)c1	0
O=C(O)C1(C(=O)O)CCC2(CCCCC2)CC1	10.0*	HuH7 TTR inh=-13;TTR act confirm=1
Nc1nc(NCC2CCCO2)nc(Nc2ccc(Cl)cc2)c1[N+](=O)[O-] (stereo unspecified)	3
CC1=C2NC(N)=[N+](Cc3ccc4c(c3)OCO4)CC2NOC1 (stereo unspecified)	1
COc1ccc(Nc2nc(C)cc(C)c2C(N)=O)cc1	-2
O=C(NC1CCCCN(Cc2ccc(Cl)cc2)C1=O)c1ccc(Cl)cc1Cl (stereo unspecified)	0
O=C(Cc1ccc(NC(=O)C2CCCN(C(=O)c3ccccc3)C2)cc1)Nc1cccc(C(=O)N2CCCC2)c1 (stereo unspecified)	0
CC(C)C(=O)NC(=S)Nc1ccccc1C(=O)NC1CCCCC1	3
SMILES	TTR transcr act	others
COC(=O)[C@]12C[C@H](CC(=O)NCCCN3CCCC3=O)C(=O)N(Cc3ccc(Cl)cc3Cl)C1=C[C@H](C1CCCC1)O[C@@H]2C	3
COc1cc(OC)cc(C(=O)OCC(=O)Nc2ccc(N3CCCCC3)cc2)c1	12*	HuH7 TTR inh=0;TTR act confirm=1
O=C1CN(C(=O)NCC(=O)N[C@H](C(=O)O)c2ccccc2)c2ccccc2N1	1
O=C(c1ccccc1)N1CCN(Cc2cccc(Oc3ccccc3)c2)CC1	-2
O=C(NCCCNC(=O)c1cnccn1)c1ccc(Cl)cc1	4
CCOC(=O)NNC1CC(=O)N(c2ccccc2)C1=O (stereo unspecified)	2
CCOC(=O)C1CCN(C(=O)CN(c2ccc(Cl)c(C(F)(F)F)c2)S(C)(=O)=O)CC1	-3
CSc1ncccc1C(=O)OCC(=O)NCc1cccs1	2
COC(=O)[C@@]12CCCCC3=C1N(CCC3)C(=O)[C@H]2CC(=O)NCC12CC3CC(CC(C3)C1)C2	0
CCOc1ccccc1N1CCN(C(=S)NCc2ccc(Cl)cc2)CC1	4
C[C@H]1[C@@H](OC(=O)NCc2ccccc2Cl)CC[C@@]23CCCN2C(=O)CCC[C@@H]13	-2
CSc1ccccc1NS(=O)(=O)c1cccc2nonc12	2
CC1=NN(Cc2ccccc2)C(=O)C1	-2
O=C(Nc1cccc(F)c1)OC1CC2CC1[C@H]1CCCCN1[C@H]2Cc1ccccc1 (stereo partly specified)	-1
Cc1nc2sc(C(c3ccc(Cl)cc3)N3CCOCC3)c(O)n2n1 (stereo unspecified)	-1
COc1ccc(C(=O)NCC(=O)OCC(=O)NCc2cccs2)cc1	0
N#C/C(=C\c1ccc[nH]1)C(=O)NCC1CCCO1 (stereo unspecified)	11*	HuH7 TTR inh=-8;TTR act confirm=0
CC(C)C[C@@H]1COc2cc(F)ccc2S(=O)(=O)N1	1
